Our source for the growth values is PubChem BioAssay (NCI).

This test concerns MDA-MB-468 breast. Kind of test: NCI-60 one-dose screen, 48 h (100 = growth as untreated, 0 = no growth, -100 = all killed). The conditions noted are these: 10 µM unless noted.

Values joined by “and” are separate entries in the source; they are usually repeats but may differ in a detail not shown here. Equal entries are not always repeated. The panel holds about 83,000 compounds, 20% with a hit somewhere; the sample as a whole holds those more often.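 Note: values are percent growth. 100 is the growth of untreated cells, values between 100 and 0 indicate rising inhibition; between -100 and 0 indicates cell death.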 Values without a mark were called inactive. Active and inactive are the calls of the source. How the source made its calls: active means growth percent below 10; inactive means the rest.

On to `CC(C)(C)c1cc(-c2nc3ccc(N4CCN(CCO)CC4)cc3[nH]2)cc(C(C)(C)C)c1O`, for which the growth was 52.7%.
With `CC(C)C[C@@H]1N[C@@]2(C(=O)Nc3ccccc32)[C@@H](c2ccc(F)cc2)[C@@H]1C(=O)c1ccc(O)cc1`, the growth is 102%.
With `CCCS(=O)(=O)c1nc(NC2CC2)cc(-c2ccc3c(ccn3C3CC(C)(C)NC(C)(C)C3)c2)n1` the figure was -72.4% (active); with `N#Cc1c(NC(=O)c2ccccc2)sc2c1CCC(=O)C2`, -9.47% (active).
Next, `CCN(CC)CCC(CNc1c(C)cnc2cc(Cl)ccc12)c1ccc(Cl)cc1` (stereo not drawn): 19.3%; `COc1ccc(-c2cc(=O)[nH]c3c(OC)c4ccccc4c(OC)c23)cc1`: -0.192% (active); `CCCCCCCCNC(=O)C(C)C`: 85.4%.
For the compound `Cc1cc(Nc2nc(-c3ccc(F)cc3)nc3ccccc23)n[nH]1`, the growth is 58.2%.
With `CCCCN1C(=O)/C(=c2\sc3n(c2=O)C2C(NN=3)N(CC)C(=O)N2CC)c2ccccc21` (stereo not drawn) the figure was 1.69% (active).
Turning to `Cc1ccc(SCN2CCN(c3cccc(Cl)c3)CC2)cc1`, the growth was 115%.
Consider `CCCc1cn(CC(=O)Nc2nc3ccccc3s2)nn1`, for which the growth was 110%.
Regarding `O=C(CSc1nc2ccc([N+](=O)[O-])cc2[nH]1)Nc1ccc(Br)cc1`, the growth was 14.1%.
Take `COc1ccc(C(=O)/C=C/c2cc3ccccc3[nH]c2=O)cc1`: the growth is 17.6%.
Next, `C=C(C)[C@H]1CC/C(C)=C/CC[C@]2(C)O[C@H]2CC/C(C=O)=C\C1O` (stereo partly drawn): 126%; `CCOC(=O)C(C(C)=O)c1nc2sc3cc(Cl)c(Cl)cc3n2c(=O)c1C#N` (stereo not drawn): 89.5%; `CCOC(=O)c1cnc2ccc(Br)cc2c1Nc1cccc(S(N)(=O)=O)c1`: 106%.
As to `CCOC(=O)NC(/C=C/c1ccccc1)NC(=O)OCC`, the growth was 99.7%.
Next, `O=C1Nc2ccccc2/C1=C/c1ccc(OCC(=O)c2ccccc2)cc1`: 94.6%.
Next, `CC(C)(C)n1cc(-c2ccnc(NCCNS(=O)(=O)c3cccc(F)c3)c2)c(-c2ccccc2)n1`: 62.8%.
With `Cc1c[nH]c(=O)n(Cc2nnc(CCC(=O)c3nc4ccccc4[nH]3)o2)c1=O` the figure was -1.54% (active); with `CCN1C(=O)N(CC)C2C1NN=c1s/c(=C\c3ccc(Cl)cc3Cl)c(=O)n12` (stereo not drawn), 5.35% (active).
For `Cc1c(Cl)cccc1C(=O)Nc1nc2c(s1)CN(C(=O)c1ccc(C(F)(F)F)cc1)CC2`, the growth is 17.7%.
For `Nc1nc(Nc2cc(Cl)cc(Cl)c2)nn1S(=O)(=O)c1ccc2ccccc2c1`, the growth is 66.3%.
Next, `Cc1noc(C)c1-c1ccc2nc(NC(=O)[C@H]3CCN(C#N)C3)cn2c1`: 57.3%; `Cc1ccc2c(c1)sc1nc(-c3c[nH]c4ccccc34)c(Nc3ccccc3)n12`: 105%.
On to `COc1ccc(C(=O)c2c(N)c(C#N)cn2-c2cccc(OC)c2)cc1`, for which the growth is -3.17% (active).
Next, `CCOC(=O)CC1CSC(c2cccc(Cl)c2)=N1` (stereo not drawn): 108%; `Nc1c(C(=O)Nc2ccccc2Cl)sc2nc3c(cc12)CCCCCC3`: -1.41% (active).
Next, `O=C1/C(=C\c2ccc[nH]2)c2ccccc2N1c1ccccc1`: 0.806% (active).
As for `COC(=O)[C@H](Cc1cn(C)cn1)NC(=O)[C@@H](NC(=O)Nc1cc(C(F)(F)F)cc(C(F)(F)F)c1)C(C)(C)C`, the growth was -63.1% [100 µM] (active).
With `NC(CCC(=O)NC(CS)C(=O)NCC(=O)O)C(=O)O` (stereo not drawn) the figure was 102%.
For `Cn1nc(-c2ccccc2)c2c(-c3ccccc3)onc2c1=O`, the growth was 15.1%.
Next, `Nc1nc(Nc2ccccc2)c2ncn(Cc3cc4c(cc3Br)OCO4)c2n1`: 14.7%.
Next, `N#CCCN(NC(=O)OCc1ccccc1)C(=O)OCc1ccccc1`: 116%; `COc1ccc(-c2nc(C#N)c(NCC(c3ccco3)N3CCCC3)o2)cc1` (stereo not drawn): 49.2%.
With `O=S(=O)(NCCNc1nccc(-c2c(-c3ccc(F)c(O)c3)nc3occn23)n1)c1ccccc1` the figure was 59.6%; with `CCCCCCN1C(=O)C2=C(c3ccc(Cl)cc3)Nc3c(c(C)nn3-c3ccccc3)C2c2ccccc21` (stereo not drawn), 84.5%; with `Cn1c(SCC(=O)c2cccs2)nc2ccccc2c1=O`, 68.7%.
Turning to `CC(=O)c1c(Nc2cccc(F)c2)[nH]c2c(Cl)cc(Cl)c(Cl)c2c1=O`, the growth is -10.2% (active).
On to `CCCCC(O)c1ccccc1` (stereo not drawn), for which the growth is 98.6%.
For `CCOC(=O)C1CCc2c(ccc3ccccc23)N1CCC#N` (stereo not drawn), the growth was 73.6%.
On to `N#CCNc1ccccc1N`, for which the growth is 108%.
Next, `CC1=CC(=O)C(C(C)C)=CC1=Nc1cc(Br)c(O)c(Br)c1`: 44.7%; `Cc1cc(C)c(S(=O)O)c(C)c1`: 106%; `O=C(c1ccccc1)[C@H]1[C@@H]2CCCN2[C@]2(C(=O)Nc3ccc(F)cc32)[C@]12C(=O)Nc1ccccc12`: 96.2%.
Next, `NC1N=C(SCC(=O)N2CCN(c3cc4c(cc3F)c(=O)c(C(=O)O)cn4C3CC3)CC2)NC(=O)/C1=C/c1ccc(Cl)cc1` (stereo not drawn): 111%; `O=C(Nc1ccc(Cl)c(C(F)(F)F)c1)Nc1ccc2c(ccn2C(=O)c2cccc(F)c2)c1`: 9.28% (active); `CC(=O)Nc1ccc(-c2cc3c(NCc4ccc(F)cc4)ncnc3s2)cc1`: 69.7%.
Next, `CCOC(=O)C12CCCC1=CC(=O)CC2` (stereo not drawn): 110%; `Cc1c(NC(=O)c2sc3nc4c(cc3c2N)CN(Cc2ccccc2)CC4)cccc1C(F)(F)F`: -5.77% (active).
As for `CCCCOc1nc2ccccc2cc1/C=C/c1cc(/C=C/c2cc3ccccc3nc2OCCCC)n(-c2ccccc2)n1`, the growth was 104%.
Regarding `CN1CCN(C2=C(Cl)C(=O)c3ccccc3C2=O)CC1`, the growth was 57%.
Next, `O=C(Nc1c(Cl)cc(Cl)cc1Cl)ON=C1CCCCC1`: 96.7%; `O=c1[nH][nH]c(=O)c2cc([N+](=O)[O-])ccc12`: 109%.
Regarding `NC(N)=NS(=O)(=O)c1ccc(N=Nc2c(N)nn(-c3ccc([N+](=O)[O-])cc3[N+](=O)[O-])c2N)cc1`, the growth is 106%.
Next, `CCn1c(-c2nonc2N)nc2c(C#CC(C)(C)O)ncc(OC[C@H]3CCCNC3)c21`: 31.5%; `COc1cc(/C=N/Nc2nc3c([nH]2)c(=O)n(C)c(=O)n3C)ccc1O`: 103% and 122%; `CN(C)N1C(=O)c2c(Cl)c(Cl)c(Cl)c(Cl)c2C1=O`: 96.1%.
As for `Brc1ccc2[nH]cc(-c3cncn3CCc3ccccc3)c2c1`, the growth is 17.2%.
Take `N[C@H](C(=O)O)[C@@H]1CC(Cl)=NO1`: the growth is 29.4% [20 µM].
On to `O=C(N/N=C\c1cc(Cl)ccc1O)c1ccncc1`, for which the growth is 36.9%.
As to `COC(=O)c1ccc(NC(=O)Nc2ccc(C(=O)OC)cc2)cc1`, the growth was 97.9%.
Turning to `CC1(C)NCCC[C@]2(C)[C@H]3C/C(=N\O)C4[C@@H]5C[C@@](C)(CO)CC[C@]5(C)CC[C@@]4(C)[C@]3(C)CC[C@@H]12` (stereo partly drawn), the growth is 89.4%.
With `C/C(=C(\c1ccc(OCCCN(C)C)cc1)c1ccc(OC(=O)Cc2ccccc2)cc1)c1ccc(Cl)cc1` the figure was 84.1%; with `Cc1ccc2c(Cn3cc(CSc4nc5ccccc5o4)nn3)cc(=O)oc2c1`, 113%.
Turning to `O=C(c1ccccc1)c1ccc(Oc2ccc([N+](=O)[O-])cc2[N+](=O)[O-])cc1`, the growth is 5.3% (active).
With `C#C[C@]1(O)CC[C@H]2[C@@H]3CC[C@H]4CC(F)(F)CC[C@]4(C)[C@H]3CC[C@@]21C` the figure was 88.2%; with `O=C(Cc1ccccc1)c1ccc(O)c(Cl)c1`, -1.16% (active); with `O=C(Nc1ccccc1N1CCCC1=O)c1oc2ccc(F)cc2c1-c1cnn(-c2ccccc2)c1`, 51.1% [50 µM].
On to `CC[C@@]12C=CCN3CC[C@]4(c5cc(NC(=O)COc6cc(OCC(=O)Nc7cc8c(cc7OC)N(C)[C@H]7[C@@](O)(C(=O)OC)[C@H](OC(C)=O)[C@]9(CC)C=CCN%10CC[C@]87[C@@H]%109)cc7oc(-c8ccccc8)cc(=O)c67)c(OC)cc5N(C)[C@@H]4[C@](O)(C(=O)OC)[C@H]1OC(C)=O)[C@H]32`, for which the growth was 72%.
Next, `C#Cc1cccc(Nc2nc(C)nc3cc(NC(=O)CCl)ccc23)c1`: -78.5% (active).
`COc1ccc2c(c1)C(C)Cc1c(ncnc1-n1c(C)nc3ccccc31)N2C` (stereo not drawn): the growth was 26.2%.
For the compound `Clc1ccc(CNc2c3ccccc3nc3ccccc23)cc1`, the growth was 29.6%.
For `Cn1cc(-c2cnc3ccc(NC(=O)Nc4ccc(F)c(Br)c4)cc3n2)cn1`, the growth was -6.86% (active).
With `C/C=C(/C)C(=O)O[C@@H]1CC(C)(C)CC2C34OC(=O)[C@@]21CC[C@@]3(C)[C@]1(C)CCC2C(C)(C)C(=O)CC[C@]2(C)C1C[C@@H]4Cl` (stereo partly drawn) the figure was 80.5%; with `COc1ccc(C(=O)Cn2c(C(=O)c3ccc(Cl)cc3)nc3ccccc32)cc1`, 63.9%.
Turning to `COc1ccc(C(=O)/C=C/c2c[n+](=O)c3ccc(F)cc3n2[O-])cc1`, the growth is 101%.
For `Nc1cc(N)c(N)cc1N`, the growth is 84.7%.
As for `FC(F)(F)c1cn(CCN2CCOCC2)c2ncnc(Cl)c12`, the growth is 9.54% (active).
With `COc1ccc(N2CCN(S(=O)(=O)c3oc(-c4ccccc4)nc3C#N)CC2)cc1` the figure was 79.6%; with `COc1cccc2nc(Nc3cccc(NC(=O)c4cc(N5CCOCC5)cc(C(F)(F)F)c4)c3)ccc12`, 67.3%; with `[2H]c1nc(=Nc2cc(NC(=O)C=C)c(N(C)CCN(C)C)cc2OC)[nH]c(-c2cn(C([2H])([2H])[2H])c3ccccc23)c1[2H]`, -9.46% (active).
Next, `COc1ccc(/C=C/C(=O)Nc2ccc(-c3nc4ccc(OC)cc4s3)cc2)cc1`: 67.2%.
